Source: PubChem BioAssay AID1578 (Sanford-Burnham Center for Chemical Genomics, 2009)
About 3,000 (1%) of roughly 290,000 compounds were called active. Rule as the data show it: active = inhibition mostly above about 36% (no sharp cut-off); inactive = mostly below about 34%. What follows is part of a selection rich in actives, with near analogues and random picks from the rest.

experiment: NOD1 signaling inhibitors, primary screen, cell-based, luminescence, uHTS (AID 1578); conditions: NOD1-driven NF-kB luciferase reporter cells, at 4 µM, active compounds read high;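 also: HEK-293T reporter cells stimulated with the NOD1 agonist gamma-tri-DAP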

inhibition, active:
Cc1ccc(OCC(O)CNC2CCCC2)cc1C (centres undefined) 62.6%
C=C1C(=O)C=C[C@]2(C)C[C@@H]3OC(=O)[C@](C)(O)[C@H]3C[C@@H]12 33.2%
COc1ccc(C(=O)/C=C/Sc2nc3ccccc3o2)cc1 38.4%
O=C(COn1nnc2ccc(C(F)(F)F)cc21)Nc1nnc(-c2ccccc2)o1 67.4%
Oc1c(Br)cc(Br)cc1C=NCc1ccc(F)cc1 64.2%
COc1ccc(C(=O)C[n+]2ccc(N)c(C)c2C)cc1 59.4%
NS(=O)(=O)c1ccc(NC(=S)Nc2ccn(Cc3cccc4ccccc34)n2)cc1 56.6%
O=C1CC(c2ccccc2)=NN1c1nc(-c2ccccc2)cs1 65.7%
CCc1cc2c(=O)[nH]c(-c3ccccn3)nc2s1 112%
C=CCNC(=S)N/N=C/c1ccc(-c2ccc(OC)cc2)o1 59.5%
CC(C)c1cc(NC(=O)CCl)on1 41.7%
CN(C)Cc1ccc(F)cc1Sc1cc(Cl)ccc1Cl 63.7%
Oc1ccc2ccccc2c1N=Nc1nccs1 106%
CC(=O)Nc1ccccc1NC(=O)c1ccccc1-c1ccccc1 73%
O=C(/C=C/c1ccc(F)cc1)NC(=S)NC1CCCCC1 36.3%

inhibition, inactive:
COc1cc(NC(=O)COc2ccc(-n3ccnc3)cc2)cc(OC)c1 39.3%
COC(=O)C1(c2ccccc2)NC(c2cccs2)C2C(=O)N(C)C(=O)C21 (centres undefined) -15.5%
O=C(c1ccc(S(=O)(=O)N2CCCC2)cc1)N(Cc1ccco1)C1CCS(=O)(=O)C1 (centres undefined) -10.9%
CN1CCN(S(=O)(=O)c2cccc(C(=O)N(c3ccccn3)C3CCCCC3)c2)CC1 -0.4%
CCN1C(=O)N(CC)C2C1N(C(C)=O)C(=O)N2C(C)=O (centres undefined) -26.2%
CC(C)[N+]1=C2C=CC=CC=C2SC12C([N+](=O)[O-])=CC(=[N+]([O-])[O-])C=C2[N+](=O)[O-] (centres undefined) -8.1%
CCN1C(=NCc2ccc(OC)cc2)N[C@@H](c2ccccc2)C(C(=O)OC)=C1C -15.5%
O=C(NC1CC1)c1ccc(CS(=O)c2ccccc2)o1 (centres undefined) -19%
NC(=O)N1N=C2/C(=C/c3ccccc3)CCCC2C1c1ccccc1 (centres undefined) -6.2%
O=C(O)c1[nH]c2ccccc2c1C(c1c(F)cccc1Cl)c1c(C(=O)O)[nH]c2ccccc12 -43.4%
CC1=NN(c2ccccc2)C(=O)/C1=C/C=C/c1ccccc1 31.6%
Cc1ccc(CS(=O)(=O)CCC(=O)NCCCN2CCCC2)cc1 -5.9%
Cc1cc(C)cc(NC(=S)N2CCN(S(=O)(=O)c3ccccc3)CC2)c1 -17.6%
CC1CN(c2nc3c(c(=O)n(C)c(=O)n3C)n2Cc2c(F)cccc2Cl)CC(C)O1 (centres undefined) -14.7%
CC(=O)Nc1ccc(C2=NNC(=Nc3ccc(S(=O)(=O)N4CCOCC4)cc3)SC2)cc1 -12.4%
COc1ccccc1C(=O)NC(=S)Nc1ccc2[nH]c(=O)[nH]c2c1 -36.5%
CS(=O)(=O)c1nc(-c2ccc(Br)cc2)cc(-c2ccccc2)c1C#N 40.6%
Cc1c(C(=O)Nc2ccc3c(c2)OCO3)sc2nc(-c3ccccc3)cn12 -35.7%
COc1cc(/C=N/NC(=O)C2C3CCCCC32C)cc(Br)c1O (centres undefined) 6.5%
COc1ccc2[nH]c3c(c2c1)CCC/C3=N\N -3.8%
CN1C=CC=C/C1=C1\SC(=S)N(N)C1=O -40.2%
O=C(Nc1ccc(-c2n[nH]c(=S)o2)cc1)c1ccccc1Cl -4.7%
CCCNC(=O)c1n[nH]c(=O)c2ccccc12 -12.4%
Cc1cc(Oc2ccc(N)cn2)ccc1Cl 4.5%
COc1ccc2c(/C=N/NS(=O)(=O)c3ccc(C)cc3)c[nH]c2c1 -6.6%
O=C(O)c1ccc(COc2ccc(CO)cc2Cl)cc1 -26.3%
COc1ccc(C2=NN(S(C)(=O)=O)C(c3cccs3)C2)cc1 (centres undefined) -16.2%
CN(CC(=O)Nc1ccc(Cl)c(C(F)(F)F)c1)C(=O)CC1Sc2ccccc2NC1=O (centres undefined) -18.8%
CCOc1ccc(-c2nc(N)ncc2-c2ccccc2)c(O)c1 2.9%
Cc1ccc(CNC(=O)Cc2ccc(-n3cccc3)cc2)cc1 -32.1%
CCc1nc(Nc2ccc(N3CCN(C(C)=O)CC3)cc2)c2oc3ccccc3c2n1 7.6%
CSc1ccc(/C=C2\CCn3c2nc2cc(C(=O)O)ccc2c3=O)cc1 -1.6%
CCc1nc(SCC(=O)Nc2ccccc2C(=O)OC)n[nH]1 -16.5%
CCCn1c(C)nc2cc(Cl)c(N3CCN(c4nc(-c5ccc(C)cc5)cs4)CC3)cc21 23.3%
C=CCn1c2ccccc2c2nnc(SCCN3CCCCC3)nc21 33.2%
O=C(Nc1ccc(Oc2cccc(C(F)(F)F)c2)nc1)c1ccccc1 10.3%
CS(=O)(=O)N(CC(=O)NCC1CCCO1)c1cccc([N+](=O)[O-])c1 (centres undefined) -15%
CN(C)CCCN(Cc1cc2cc3c(cc2[nH]c1=O)OCO3)C(=S)Nc1ccccc1 -23.7%
O=C(CSc1nnc(-c2ccccc2Br)o1)Nc1cccc2ccccc12 -22.5%
O=C(O)c1ccc2c(c1)ncn2C1CCCCC1 -10.3%
CCn1cc(C(=O)NCc2cccc(F)c2)c(=O)c2cc(F)c(N3CCN(C(=O)c4ccco4)CC3)cc21 0.3%
O=c1c(=Nc2ccccc2O)c(=O)c2ccccc12 -41.2%
Cn1ncc2c(O/N=C(\N)c3ccc(C(F)(F)F)cc3)ncnc21 -5.2%
Cc1ccsc1C(=O)NNC(=O)C1CCCCC1C(=O)O (centres undefined) -15.7%
CCN(CC)S(=O)(=O)c1ccc(OC)c(NC(=O)CC2CCCC2)c1 -26.7%
COc1ccc2oc(C(=O)NCc3cc(OC)c(OC)cc3OC)c(C)c2c1 17.1%
CC(=O)N1CCc2cc(S(=O)(=O)Nc3ccc(C)cc3)ccc21 0%
COc1cc(OC)cc(C(=O)Nc2cccc(NC(=O)c3ccccc3)c2)c1 2.4%
Cc1cc(C)cc(OCC(=O)Nc2ccncc2)c1 30.1%
NNC(=O)c1cccc(COc2ccc3c(c2)CCC3)c1 62.3%
CCC1CCCCN1S(=O)(=O)c1ccc(NC(=O)c2cccnc2)cc1 (centres undefined) 30.5%
COc1cc(O)c2c(c1)OC(C)(C)CC2=O 5.2%
COc1ccc2c(c1)c1ccc3c(c1n2C)C(=O)C=CC3=O 0.4%
COc1ccc(/C=C2\SC(=S)NC2=O)cc1OS(=O)(=O)c1ccc(NC(C)=O)cc1 2.1%
CC(Oc1ccc(Cl)cc1Cl)c1nc(-c2ccc(NC(=O)c3ccccn3)cc2)no1 (centres undefined) -18.6%
Clc1ccccc1OCc1nn2c(-c3ccncc3)nnc2s1 -2.2%
CCOC(=O)c1ccc(NC(=O)C2(c3ccccc3)CCCC2)cc1 14%
CCn1c(-c2ccccc2)c(C(=O)CC#N)c2ccccc21 -39.5%
CCOC(=O)c1ccccc1NC(=O)c1cn(-c2ccc(C)c(C)c2)c(=O)c2ccccc12 48%
COCc1[nH]nc2c1C(c1ccc(OC)c(OC)c1)C(C#N)=C(N)O2 (centres undefined) -5.1%
Cc1cc2oc(=O)cc(C)c2cc1NC(=O)CCC(=O)O -10.8%
O=C(c1ccco1)N1CCN(Cc2nnc(-c3cccc(Br)c3)o2)CC1 37.7%
COc1ccc(NC(=S)NC(NC(=O)C(C)C)C(Cl)(Cl)Cl)c([N+](=O)[O-])c1 (centres undefined) 11.7%
Cc1cccc(NC(=O)c2cccc(NC(=O)c3ccccc3)c2)n1 -35.6%
COc1ccc(OC(=O)N2CCOCC2)cc1 -16.5%
CCCc1cc(=O)[nH]c(/N=C(\N)Nc2ccccc2)n1 -6.1%
Cc1nc(N2CCN(c3ccccn3)CC2)c2c(C)c(C(=O)Nc3ccc(F)cc3F)sc2n1 12.3%
Cc1oc(-c2ccc3c(c2)OCCO3)cc1C(=O)NCC(=O)O -22.5%
CC(C)(C)OC(=O)CN1c2cccc3cccc(c23)S1(=O)=O -5.8%
CCc1ccnc(NS(=O)(=O)c2ccc3c(c2)CCO3)c1 -5.6%
N#C/C(=C/c1ccc(Sc2nc3ccccc3[nH]2)o1)c1cccc(Br)c1 3.1%
Cc1ccc2c(c1)C1CN(C)CCC1N2C(=S)NC(=O)c1ccc(Cl)cc1Cl (centres undefined) -10.8%
CCCc1nnc(NC(=O)Cn2c(=O)oc3cc(Br)ccc32)s1 -17.9%
Cc1sc(NC(=O)Nc2ccccc2)c(C(N)=O)c1C -40.3%
COC(=O)N/N=C(\C)c1ccc2ccccc2c1OC(F)F -30%
CN1C(=O)Cc2cc(S(=O)(=O)NCCc3ccc(Cl)cc3)ccc21 -20.9%
COc1ccc(CC(=O)N2CCN(c3cccc(C)c3C)CC2)cc1 -24.5%
CCCCNC(=S)N(C)/N=C/c1c(F)cccc1F -5.6%
Cn1ccnc1SCC(=O)c1ccc([N+](=O)[O-])cc1 -21.2%
